Measurements: PubChem BioAssay (NCI)
Compounds without any hit were thinned out: in the full panel of roughly 83,000, 20% have a hit.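 Compound tested at a single concentration for 48 hours in 96-well plates; a percent growth value below 10 was scored as active.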 The source made the active and inactive calls.

Tested on: HCC-2998 colon
Test: NCI-60 one-dose screen, 48 h (100 = growth as untreated, 0 = no growth, -100 = all killed)
Conditions: 10 µM unless noted

| Compound | growth |
| --- | --- |
| Clc1ccc(Sc2cnc(-c3ccccc3)o2)cc1 | 99.2% (inactive) |
| OCc1cccc(-c2ccc3ncc(-c4nc(NC5CC5)ncc4F)n3c2)c1 | -0.971% (active) |
| CO/N=C(/C)c1ccc(NC(=O)CSc2nnc(-c3ccncc3)n2-c2ccccc2)cc1 | 82.3% (inactive) |
| Cc1ccc(C2=Nc3c(N)ncnc3NC(c3ccc4c(c3)OCO4)C2)cc1 (centres undefined) | 2.97% (active) |
| COc1cc2oc(-c3cccc(NC(=O)c4cccc(Br)c4)c3)cc(=O)c2c(OC)c1OC | 57.8% (inactive) |
| CN(C)CCCn1c2c(c3ncccc3c1=O)C(=O)c1ccccc1-2 | 63.9% (inactive) |
| Cc1nnc(-n2c(O)cc(=O)n(-c3ccccc3)c2=S)nc1/C=C/c1ccc(N(C)C)cc1 | 63.7% (inactive) |
| O=S(=O)(Nc1ccc(Cl)cc1)c1ccc(-c2cnc(C3CC3)o2)cc1 | 40.3% (inactive) |
| O=C1/C(=C/c2ccc(Cl)cc2)COc2ccc(O)c(O)c21 | 5.98% (active) |
| COc1ccc(-c2nc3c(c(-c4ccccc4)nn3-c3ccccc3)c(-c3ccc(N4CCOCC4)cc3)c2C#N)cc1 | 108% (inactive) |
| COc1cc(-c2nc3cc(Cl)c(Cl)cc3[nH]2)ccc1OCC(=O)N=Nc1c(O)[nH]c2ccc([N+](=O)[O-])cc12 | 71.8% (inactive) |
| COc1ccc(N2CCC(=O)NC2=S)cc1 | 95.9% (inactive) |
| CCOC(=O)C1=C(NC)OCC1=O | 102% (inactive) |
| COc1cc(OC)c2sc(-c3ccc(-n4cncc4-c4ccc(OC)c(OC)c4)cc3)nc2c1 | 76.4% (inactive) |
| COCCNC(=O)c1ccc(-c2nc3ccc4[nH]ncc4c3c3c2CCCC3)cc1 | 47.5% (inactive) |
| Oc1c(Cl)cc(Cl)c2ccc(Cn3cc(-c4cc(F)cc(F)c4)nn3)nc12 | 103% (inactive) |
| O=C(/C=C/c1cn(-c2ccccc2)nc1-c1ccc([N+](=O)[O-])cc1)c1ccc(Cl)cc1 | -22% (active) |
| CCN1CCN(Cc2cn(CC(=O)Nc3ccc4c(ccn4Cc4ccccc4)c3)nn2)CC1 | 110% (inactive) |
| C=C(CNCCc1ccc(O)cc1)[C@@H]1CC[C@]2(CO)CC[C@]3(C)[C@H](CC[C@@H]4[C@@]5(C)CCC(NCCO)C(C)(C)[C@@H]5CC[C@]43C)[C@@H]12 (some centres undefined) | -84.3% (active) |
| CC(C)(C)[Si](C)(C)O[C@H]1C(=O)C=CN2CC=C[C@@H]12 | 111% [100 µM] (inactive) |
| CN(C)CC(=O)Nc1ccc2ncnc(Nc3ccc(Oc4cccc(C(F)(F)F)c4)c(Cl)c3)c2c1 | 23.7% (inactive) |
| O=[N+]([O-])C1C(c2ccccc2)C12c1ccccc1-c1ccccc12 (centres undefined) | -18.8% (active) |
| O=CC1(C2(C=O)c3ccccc3-c3ccccc32)c2ccccc2-c2ccccc21 | -41.5% (active) |
| Cc1nc(N2CCOCC2)sc1S(N)(=O)=O | 104% (inactive) |
| CCCCN[C@H]1CC[C@@]2(C)[C@@H](CC[C@@]3(C)[C@H]2[C@H](O)C[C@H]2/C(=C(\CCC=C(C)C)C(=O)OC)[C@@H](OC(C)=O)C[C@@]23C)[C@@H]1C | 99.3% (inactive) |
| O=C(/C=C/c1ccccc1)c1cccc(OCCCOc2cccc(C(=O)/C=C/c3ccccc3)c2)c1 | 42.2% (inactive) |
| OCCOCCN(Cc1ccccn1)Cc1cc(I)cc(I)c1O | 111% (inactive) |
| O=Cc1ccc([N+](=O)[O-])s1 | 100% (inactive) |
| COc1ccc(Cc2cc(-c3ccccc3)nn(Cc3ccccc3)c2=O)cc1OC | 60.5% (inactive) |

Tested on: KM12 colon
Test: as above
Conditions: 10 µM unless noted

| Compound | growth |
| --- | --- |
| C1=CN2CC(c3ccccc3)=NNC2c2ccccc21 (centres undefined) | 99.4% (inactive) |
| NC(=O)CCC(C(=O)O)N1C(=O)c2ccc(O)cc2C1=O (centres undefined) | 103% (inactive) |
| Clc1ccc(Sc2cnc(-c3ccccc3)o2)cc1 | 102% (inactive) |
| OCc1cccc(-c2ccc3ncc(-c4nc(NC5CC5)ncc4F)n3c2)c1 | -18.8% (active) |
| CO/N=C(/C)c1ccc(NC(=O)CSc2nnc(-c3ccncc3)n2-c2ccccc2)cc1 | 61.9% (inactive) |
| Cc1ccc(C2=Nc3c(N)ncnc3NC(c3ccc4c(c3)OCO4)C2)cc1 (centres undefined) | 35.3% (inactive) |
| COc1cc2oc(-c3cccc(NC(=O)c4cccc(Br)c4)c3)cc(=O)c2c(OC)c1OC | 40.4% (inactive) |
| COC(=O)c1cc(-c2ccccc2)[nH]c1N/N=C/c1c(Cl)cccc1Cl | 10.2% (inactive) |
| CN(C)CCCn1c2c(c3ncccc3c1=O)C(=O)c1ccccc1-2 | 40.9% (inactive) |
| Cc1nnc(-n2c(O)cc(=O)n(-c3ccccc3)c2=S)nc1/C=C/c1ccc(N(C)C)cc1 | 47.9% (inactive) |
| COc1ccc2c(c1)[n+]([O-])c(C(=O)/C=C/C=C(\Cl)c1cc(OC)c(OC)c(OC)c1)c(C)[n+]2[O-] | 101% (inactive) |
| O=S(=O)(Nc1ccc(Cl)cc1)c1ccc(-c2cnc(C3CC3)o2)cc1 | 20.9% (inactive) |
| O=C1/C(=C/c2ccc(Cl)cc2)COc2ccc(O)c(O)c21 | -2.9% (active) |
| COc1ccc(-c2nc3c(c(-c4ccccc4)nn3-c3ccccc3)c(-c3ccc(N4CCOCC4)cc3)c2C#N)cc1 | 104% (inactive) |
| N#Cc1c(NC(=O)c2ccccc2)sc2c1CCC(=O)C2 | 8.5% (active) |
| COc1cc(-c2nc3cc(Cl)c(Cl)cc3[nH]2)ccc1OCC(=O)N=Nc1c(O)[nH]c2ccc([N+](=O)[O-])cc12 | 103% (inactive) |
| COc1ccc(N2CCC(=O)NC2=S)cc1 | 106% (inactive) |
| CCOC(=O)c1nc(Nc2ccc(NC(=O)Nc3ccc(F)cc3)cc2)c2ccccc2n1 | 102% (inactive) |
| CCOC(=O)C1=C(NC)OCC1=O | 105% (inactive) |
| COc1cc(OC)c2sc(-c3ccc(-n4cncc4-c4ccc(OC)c(OC)c4)cc3)nc2c1 | 52.8% (inactive) |

| Compound | growth |
| --- | --- |
| COCCNC(=O)c1ccc(-c2nc3ccc4[nH]ncc4c3c3c2CCCC3)cc1 | 19.7% (inactive) |
| Oc1c(Cl)cc(Cl)c2ccc(Cn3cc(-c4cc(F)cc(F)c4)nn3)nc12 | 102% (inactive) |
| Cc1ccc2c(n1)C(=O)c1[nH]c3ccccc3c1C2=O | 37% (inactive) |
| C=CCc1c2c(c(OC)c3ccoc13)C(=O)/C(=C/c1ccccc1OC)O2 | 46.8% (inactive) |
| O=C(/C=C/c1cn(-c2ccccc2)nc1-c1ccc([N+](=O)[O-])cc1)c1ccc(Cl)cc1 | 41.8% (inactive) |
| CCN1CCN(Cc2cn(CC(=O)Nc3ccc4c(ccn4Cc4ccccc4)c3)nn2)CC1 | 101% (inactive) |
| C=C(CNCCc1ccc(O)cc1)[C@@H]1CC[C@]2(CO)CC[C@]3(C)[C@H](CC[C@@H]4[C@@]5(C)CCC(NCCO)C(C)(C)[C@@H]5CC[C@]43C)[C@@H]12 (some centres undefined) | -25.8% (active) |
| CC(C)(C)[Si](C)(C)O[C@H]1C(=O)C=CN2CC=C[C@@H]12 | 104% [100 µM] (inactive) |
| CN(C)CC(=O)Nc1ccc2ncnc(Nc3ccc(Oc4cccc(C(F)(F)F)c4)c(Cl)c3)c2c1 | 55.5% (inactive) |
| O=[N+]([O-])C1C(c2ccccc2)C12c1ccccc1-c1ccccc12 (centres undefined) | 1.09% (active) |
| Cc1cccc(N2CCN(CC(O)COc3ccc(Cl)cc3)CC2)c1 (centres undefined) | 97.1% (inactive) |
| O=CC1(C2(C=O)c3ccccc3-c3ccccc32)c2ccccc2-c2ccccc21 | -44.5% (active) |
| Cc1nc(N2CCOCC2)sc1S(N)(=O)=O | 94.1% (inactive) |
| CCCCN[C@H]1CC[C@@]2(C)[C@@H](CC[C@@]3(C)[C@H]2[C@H](O)C[C@H]2/C(=C(\CCC=C(C)C)C(=O)OC)[C@@H](OC(C)=O)C[C@@]23C)[C@@H]1C | 104% (inactive) |
| O=C(/C=C/c1ccccc1)c1cccc(OCCCOc2cccc(C(=O)/C=C/c3ccccc3)c2)c1 | 25.7% (inactive) |
| OCCOCCN(Cc1ccccn1)Cc1cc(I)cc(I)c1O | 91.3% (inactive) |
| O=Nc1c(-c2c(O)[nH]c3ncccc23)[nH]c2ccccc12 | 15% (inactive) |
| O=Cc1ccc([N+](=O)[O-])s1 | 102% (inactive) |
| COc1ccc(Cc2cc(-c3ccccc3)nn(Cc3ccccc3)c2=O)cc1OC | 35.2% (inactive) |
| O=C1Nc2ccccc2/C1=C\c1nc(-c2ccccc2)n2ccccc12 | 74.3% (inactive) |
